Measurements reported in PubChem BioAssay AID1159580 (chemical genetic matrix, 2015).
“And” between values parts separate entries of the source, which are not always exact repeats. Identical values can stand only once. About 2,000 (36%) of roughly 5,500 compounds were called active. About 18% were inconclusive and are not listed. No stated cut-off is given here; in the data, active means normalized growth mostly below about 0.91 (no sharp cut-off); inconclusive means no clear call, values can overlap the other calls; inactive means mostly above about 0.92. Some of the results follow.

Assay: chemical genetic growth profiling, strain panel (AID 1159580);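 further: tested at 20 µM; growth read once vehicle control cultures reached saturation at 30 °C; 1 = growth at the plate median or of vehicle wells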
Conditions: S. cerevisiae deletion strains, growth OD

Measured: normalized growth

CC1(C)[C@@H]2CC[C@@]1(C)C(=O)C2
inactive: locus YAL013W, strain DEP1, stronger effect = lower value 0.962 | locus YAL021C, strain ccr4, stronger effect = lower value 0.97 | locus YAL026C, strain drs2, stronger effect = lower value 1.03 | locus YAL030W, strain snc1, stronger effect = lower value 1.02 | locus YBL061C, strain skt5, stronger effect = lower value 1.02 | locus YBR009C, strain hhf1, stronger effect = lower value 1.01 | locus YBR021W, strain FUR4, stronger effect = lower value 1 | locus YBR023C, strain chs3, stronger effect = lower value 1.01 | locus YBR171W, strain sec66, stronger effect = lower value 1.02 | locus YBR229C, strain ROT2, stronger effect = lower value 0.99 | locus YBR231C, strain swc5, stronger effect = lower value 1.01 | locus YBR279W, strain paf1, stronger effect = lower value 0.993 | locus YCL011C, strain gbp2, stronger effect = lower value 1 | locus YCL016C, strain dcc1, stronger effect = lower value 0.987 | locus YCL029C, strain bik1, stronger effect = lower value 1 | locus YCL061C, strain MRC1, stronger effect = lower value 1.02 | locus YCL069W, strain vba3, stronger effect = lower value 1.02 | locus YCR088W, strain abp1, stronger effect = lower value 1.01 | locus YDL005C, strain med2, stronger effect = lower value 1.01 | locus YDL035C, strain GPR1, stronger effect = lower value 1.01 | locus YDL040C, strain nat1, stronger effect = lower value 1 | locus YDL074C, strain BRE1, stronger effect = lower value 1.02 | locus YDL101C, strain DUN1, stronger effect = lower value 1 | locus YDL134C, strain PPH21, stronger effect = lower value 0.994 | locus YDL185W, strain tfp1, stronger effect = lower value 1 | locus YDL192W, strain arf1, stronger effect = lower value 1 | locus YDR001C, strain nth1, stronger effect = lower value 1.01 | locus YDR069C, strain doa4, stronger effect = lower value 1.02 | locus YDR101C, strain arx1, stronger effect = lower value 0.995 | locus YDR137W, strain rgp1, stronger effect = lower value 1.02 | locus YDR159W, strain sac3, stronger effect = lower value 1.06 | locus YDR162C, strain NBP2, stronger effect = lower value 1.01 | locus YDR195W, strain ref2 0.972 | locus YDR297W, strain sur2, stronger effect = lower value 1.02 | locus YDR318W, strain mcm21, stronger effect = lower value 0.996 | locus YDR334W, strain swr1, stronger effect = lower value 1.01 | locus YDR335W, strain msn5, stronger effect = lower value 0.993 | locus YDR388W, stronger effect = lower value 1.01 | locus YDR392W, strain spt3, stronger effect = lower value 0.902 | locus YDR502C, strain sam2, stronger effect = lower value 0.995 | locus YEL003W, strain gim4, stronger effect = lower value 1.01 | locus YEL037C, strain rad23, stronger effect = lower value 1 | locus YEL061C, strain CIN8 (second series), stronger effect = lower value 1 | locus YEL061C, strain CIN8, stronger effect = lower value 1 | locus YER015W, strain faa2, stronger effect = lower value 1.01 | locus YER016W, strain bim1, stronger effect = lower value 1.01 | locus YER110C, stronger effect = lower value 1.01 | locus YER111C, strain swi4, stronger effect = lower value 1.01 | locus YER155C, strain BEM2 (second series), stronger effect = lower value 1.02 | locus YER155C, strain BEM2, stronger effect = lower value 0.982 | locus YER167W, strain BCK2, stronger effect = lower value 0.992 | locus YFR010W, strain ubp6, stronger effect = lower value 1.02 | locus YGL078C, strain dbp3, stronger effect = lower value 0.996 | locus YGL086W, strain mad1, stronger effect = lower value 0.995 | locus YGL167C, strain pmr1, stronger effect = lower value 1.01 | locus YGL173C, strain kem1, stronger effect = lower value 1.03 | locus YGL227W, strain vid30, stronger effect = lower value 1.01 | locus YGL240W, strain doc1, stronger effect = lower value 1.01 | locus YGL248W, strain PDE1, stronger effect = lower value 0.99 | locus YGL253W, strain hxk2, stronger effect = lower value 1.02 | locus YGR078C, strain PAC10, stronger effect = lower value 1.01 | locus YGR135W, strain pre9, stronger effect = lower value 0.996 | locus YGR252W, strain gcn5, stronger effect = lower value 0.937 | locus YHR013C, strain ard1, stronger effect = lower value 0.991 | locus YHR027C, strain rpn1, stronger effect = lower value 1.02 | locus YHR030C, strain SLT2, stronger effect = lower value 1 and 1.03 | locus YHR079C, strain IRE1 (second series), stronger effect = lower value 0.997 | locus YHR079C, strain IRE1, stronger effect = lower value 1.05 | locus YHR094C, strain hxt1, stronger effect = lower value 1 | locus YHR129C, strain ARP1, stronger effect = lower value 1 | locus YHR142W, strain chs7, stronger effect = lower value 0.989 | locus YHR200W, strain rpn10, stronger effect = lower value 1 | locus YIL066C, strain RNR3, stronger effect = lower value 1.03 | locus YIL073C, strain SPO22, stronger effect = lower value 1.02 | locus YIL125W, strain kgd1, stronger effect = lower value 1 | locus YIR030C, strain dcg1, stronger effect = lower value 0.996 | locus YJL092W, strain hpr5, stronger effect = lower value 1.01 | locus YJL095W, strain BCK1 (second series), stronger effect = lower value 1.01 | locus YJL095W, strain BCK1, stronger effect = lower value 1.02 and 1.05 | locus YJL115W, strain asf1, stronger effect = lower value 1.01 | locus YJL129C, strain trk1, stronger effect = lower value 1.03 | locus YJL134W, strain LCB3, stronger effect = lower value 0.995 | locus YJL154C, strain vps35, stronger effect = lower value 1.01 | locus YJL164C, strain tpk1, stronger effect = lower value 0.98 | locus YJL166W, strain qcr8, stronger effect = lower value 1.03 | locus YJL168C, strain set2, stronger effect = lower value 1.01 | locus YJL187C, strain SWE1 (second series), stronger effect = lower value 1.01 | locus YJL187C, strain SWE1, stronger effect = lower value 1 | locus YJR043C, strain POL32, stronger effect = lower value 1.01 | locus YJR066W, strain TOR1, stronger effect = lower value 0.973 | locus YKL009W, strain mrt4, stronger effect = lower value 0.987 | locus YKL068W, stronger effect = lower value 0.992 | locus YKL085W, strain MDH1 (second series), stronger effect = lower value 1.01 | locus YKL085W, strain MDH1, stronger effect = lower value 1.01 | locus YKL160W, strain elf1, stronger effect = lower value 0.976 | locus YKR001C, strain vps1, stronger effect = lower value 0.992 | locus YKR026C, strain gcn3, stronger effect = lower value 1.01 | locus YKR091W, strain srl3, stronger effect = lower value 0.996 | locus YLL001W, strain dnm1, stronger effect = lower value 0.962 | locus YLL026W, stronger effect = lower value 1.01 | locus YLL041C, strain sdh2, stronger effect = lower value 1.01 | locus YLR027C, strain aat2, stronger effect = lower value 1.01 | locus YLR039C, strain RIC1, stronger effect = lower value 1.03 | locus YLR058C, strain SHM2, stronger effect = lower value 1 | locus YLR102C, strain apc9, stronger effect = lower value 0.992 | locus YLR113W, strain HOG1, stronger effect = lower value 1.05 | locus YLR221C, strain rsa3, stronger effect = lower value 1.05 | locus YLR258W, strain gsy2, stronger effect = lower value 0.986 | locus YLR262C, strain YPT6 (second series), stronger effect = lower value 1.01 | locus YLR262C, strain YPT6, stronger effect = lower value 1.05 | locus YLR268W, strain sec22, stronger effect = lower value 0.987 | locus YLR320W, strain mms22, stronger effect = lower value 1.04 | locus YLR330W, strain CHS5, stronger effect = lower value 0.996 | locus YLR342W, strain FKS1 (second series), stronger effect = lower value 1.02 | locus YLR342W, strain FKS1, stronger effect = lower value 1.01 | locus YLR357W, strain rsc2, stronger effect = lower value 0.993 | locus YLR370C, strain arc18, stronger effect = lower value 1.01 | locus YLR371W, strain rom2, stronger effect = lower value 1 | locus YLR384C, strain iki3, stronger effect = lower value 1.02 | locus YLR418C, strain cdc73, stronger effect = lower value 0.994 | locus YML016C, strain PPZ1, stronger effect = lower value 0.997 | locus YML032C, strain rad52, stronger effect = lower value 1 | locus YML120C, strain ndi1, stronger effect = lower value 0.981 | locus YML124C, strain tub3, stronger effect = lower value 1.01 | locus YMR058W, strain fet3, stronger effect = lower value 1.03 | locus YMR078C, strain ctf18, stronger effect = lower value 1.01 | locus YMR125W, strain sto1, stronger effect = lower value 0.987 | locus YMR129W, stronger effect = lower value 1 | locus YMR205C, strain PFK2, stronger effect = lower value 1 | locus YMR223W, strain ubp8, stronger effect = lower value 1 | locus YMR231W, strain pep5, stronger effect = lower value 1.01 | locus YMR307W, strain GAS1, stronger effect = lower value 0.98 | locus YNL067W, strain RPL9B, stronger effect = lower value 1 | locus YNL071W, strain lat1, stronger effect = lower value 1.01 | locus YNL183C, strain NPR1, stronger effect = lower value 0.985 | locus YNL209W, strain ssb2, stronger effect = lower value 0.991 | locus YNL233W, strain BNI4, stronger effect = lower value 1.01 | locus YNL248C, strain rpa49, stronger effect = lower value 1.04 | locus YNL250W, strain rad50, stronger effect = lower value 1.03 | locus YNL271C, strain bni1, stronger effect = lower value 1 | locus YNL298W, strain CLA4, stronger effect = lower value 0.99 | locus YNL307C, strain MCK1, stronger effect = lower value 0.997 | locus YNL322C, strain KRE1 (second series), stronger effect = lower value 1.01 | locus YNL322C, strain KRE1, stronger effect = lower value 0.985 | locus YNR049C, strain mso1, stronger effect = lower value 1.01 | locus YNR052C, strain pop2, stronger effect = lower value 0.999 | locus YOL012C, strain htz1 1.32 | locus YOL147C, strain pex11, stronger effect = lower value 1 | locus YOR001W, strain rrp6, stronger effect = lower value 1.07 | locus YOR061W, strain CKA2, stronger effect = lower value 1.01 | locus YOR069W, strain VPS5, stronger effect = lower value 1 | locus YOR070C, strain gyp1, stronger effect = lower value 1.03 | locus YOR080W, strain dia2, stronger effect = lower value 1.01 | locus YOR083W, strain WHI5, stronger effect = lower value 0.973 | locus YOR106W, strain vam3, stronger effect = lower value 0.991 | locus YOR136W, strain idh2, stronger effect = lower value 0.991 | locus YOR144C, strain elg1, stronger effect = lower value 0.996 | locus YOR184W, strain ser1, stronger effect = lower value 0.992 | locus YOR231W, strain MKK1, stronger effect = lower value 1.05 | locus YOR265W, strain rbl2, stronger effect = lower value 1 | locus YOR270C, strain vph1, stronger effect = lower value 1.06 | locus YOR290C, strain snf2, stronger effect = lower value 0.969 | locus YOR316C, strain cot1, stronger effect = lower value 0.999 | locus YPL051W, strain arl3, stronger effect = lower value 0.997 | locus YPL055C, strain LGE1, stronger effect = lower value 1 | locus YPL078C, strain atp4, stronger effect = lower value 0.966 | locus YPL106C, strain sse1, stronger effect = lower value 1.01 | locus YPL240C, strain hsp82, stronger effect = lower value 1.01 | locus YPL241C, strain CIN2, stronger effect = lower value 1 | locus YPL256C, strain CLN2, stronger effect = lower value 1.01 | locus YPR119W, strain clb2, stronger effect = lower value 0.998 | locus YPR141C, strain kar3, stronger effect = lower value 0.986 | locus YPR163C, strain tif3, stronger effect = lower value 0.999 | locus YPR167C, strain met16, stronger effect = lower value 1 | strain wtn01, stronger effect = lower value 0.987
